Values joined by “and” are separate entries in the source; they are usually repeats but may differ in a detail not shown here. Equal entries are not always repeated. Where two headings read alike, the source gives them in different places.

Experiment [1] has as its system TYK2(JH1domain-catalytic).
Experiment [2] has as its system ULK2.
The subject of experiment [3] is AAK1. Conditions: concentration: 1 μM, replicates: in singlicate, n = 1.
In experiment [4] the test system is ABL1-nonphosphorylated. The note with it: concentration: 1 μM, replicates: in singlicate; n = 1.
The test system of experiment [5] is ABL1-phosphorylated. Conditions: concentration: 1 μM, replicates: in singlicate, n = 1.
The subject of experiment [6] is ABL2. Conditions: concentration: 1 μM, replicates: in singlicate, n = 1.
The subject of experiment [7] is ACVR1B. Conditions: concentration: 1 μM, replicates: in singlicate, n = 1.
Experiment [8] concerns ACVR1. Conditions: concentration: 1 μM, replicates: in singlicate; n = 1.
Experiment [9] has as its system T1, VPS34.
T1 construct: gene PIK3C3

For experiment [10], the system named is T2, YSK4.
T2 construct: gene MAP3K19

The test system of experiment [11] is T3, p38-alpha.
T3 construct: gene MAPK14

For experiment [12], the system named is TGFBR1.
Experiment [13] relates to TXK.
The subject of experiment [14] is ZAK.
In experiment [15] the test system is VRK2.
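For %Inh in this document: KINOMEscan kinase panel screen.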
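For Kd in this document: kd values determined as follow-up on hits from a single-replicate KINOMEscan panel screen.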

One may read the Kd as the concentration at which binding is half-saturated. Lower therefore signals tighter binding. As to `Cc1ccc(NC(=O)c2ccnc(N3CCN(C)CC3)c2)cc1-c1ccc(C(=O)NCC2CC2)cc1` [GW775604], the Kd in experiment [1] and in experiment [2] was more than 10 µM each time. Further, the “%Inh” value in experiment [3] was determined as 0%; in [4] it was 45%; in [5], 0%; in experiment [6] it was 0%; in [7] it was 0%; in experiment [8], 0%.
In experiment [9], `O=c1cc(N2CCOCC2)nc2n(Cc3cccc(C(F)(F)F)c3)ccn12` [GSK2297543] gave a Kd of 0.13 µM. The “%Inh” value in [3] is 0%; in experiment [4] it was 0%; in [5] it was 0%; in [6], 3%; in experiment [7], 0%; in experiment [8], 5%.
For `NS(=O)(=O)c1cccc(-c2ccc3ncc(N4CCOCC4)nc3c2)c1` [GSK1535721], the Kd in [9] was more than 10 µM; in experiment [10], 3.4 µM. Further, the “%Inh” value in experiment [3] came to 26%; in experiment [4] it was 1%; in experiment [5] it was 0%; in experiment [6], 0%; in experiment [7] it was 0%; in [8], 21%.
In [11], `Cc1cccc(-c2nc(-c3ccc(S(C)(=O)=O)cc3)sc2-c2ccncc2)c1` yielded a Kd of 0.54 µM. The “%Inh” value worked out at 8% in experiment [3]; 0% in [4]; 0% in [5]; 29% in [6]; 0% in experiment [7]; 0% in experiment [8].
For `O=c1cc(N2CCOCC2)nc2n(Cc3cccc(F)c3)ccn12` [GSK2297430], binding in experiment [9] was put at a Kd of 0.033 µM. Besides, the “%Inh” value in experiment [3] was determined as 5%; in experiment [4], 0%; in [5], 0%; in experiment [6], 2%; in experiment [7], 0%; in [8] it was 1%.
In [12], `O=C(c1ccc(-c2cc(-c3c[nH]nc3-c3ccccn3)ccn2)cc1)N1CCOCC1` [GW812171] yielded a Kd of 0.18 µM. Besides, the “%Inh” value in [3] turned out to be 0%; in experiment [4], 36%; in [5] it was 29%; in experiment [6], 2%; in experiment [7], 76%; in experiment [8], 0%.
Consider `O=C(NCCNc1ccnc(Nc2ccc(F)cc2)n1)c1cc2ccccc2s1` [GSK1379874], for which the equilibrium dissociation constant (Kd) in [13] and in experiment [14] was more than 10 µM each time. The “%Inh” value stood at 0% in experiment [3]; 0% in [4]; 0% in [5]; 7% in [6]; 0% in experiment [7]; 9% in [8].
`NCCNS(=O)(=O)c1ccc(-c2ccnc3[nH]ccc23)cc1` [GSK977617]: the “%Inh” value in experiment [3] (1 µM) was 67% and 57%; in experiment [4], 0%; in experiment [5] (1 µM), 9% and 0%; in [6] (1 µM), 22% and 1%; in experiment [7] (1 µM), 3% and 0%; in experiment [8], 0%.
As to `Nc1nccc(-c2c(-c3ccc(F)cc3)ncn2C2CCN(CC(F)(F)F)CC2)n1` [SB-236560], the “%Inh” value in experiment [3] was 5%; in [4] it was 46%; in experiment [5] it was 0%; in [6], 0%; in experiment [7], 0%; in experiment [8] it was 19%.
For `O=C(Nc1n[nH]c2cc(-c3cccc(F)c3)ccc12)C1CC1` [SB-735464], the Kd in [10] worked out at 0.31 µM. Besides, the “%Inh” value in experiment [3] was 26%; in [4] it was 64%; in experiment [5] it was 43%; in experiment [6] it was 8%; in [7] it was 10%; in [8] it was 36%.
Consider `CC(C)Oc1ccc2c(-c3ccnc(Nc4ccc(N5CCN(C)CC5)cc4)n3)cnn2n1` [GW696155], for which the “%Inh” value in experiment [3] is recorded as 90%; in experiment [4], 39%; in [5], 53%; in experiment [6], 14%; in [7], 0%; in [8], 69%.
On to `CNc1ncnc2[nH]ncc12` [SKF-18355], for which the “%Inh” value in [3] was 0%; in [4], 34%; in [5] it was 11%; in experiment [6], 0%; in experiment [7] it was 4%; in experiment [8] it was 0%.
Turning to `O=c1cc(N2CCOCC2)nc2n(Cc3cccc4ccccc34)ccn12` [GSK2333389], the Kd in experiment [9] was found to be 0.06 µM. The “%Inh” value in experiment [3] is 0%; in [4], 0%; in [5] it was 0%; in [6] it was 17%; in experiment [7] it was 0%; in experiment [8], 0%.
For `CC(C)(C)n1cnc2c(N)ncnc21` [SKF-97359], in experiment [15], the Kd is more than 10 µM. In addition, the “%Inh” value in experiment [3] amounted to 0%; in experiment [4] it was 37%; in experiment [5] it was 0%; in experiment [6], 1%; in experiment [7], 0%; in experiment [8], 0%.
`Cc1nnc(-c2ccc(C)c(-c3ccc(C(=O)Nc4ccc(NS(C)(=O)=O)cc4)cc3)c2)o1` [GW702865] came in with a dissociation constant Kd in experiment [11] of 0.14 µM. The “%Inh” value in [3], in experiment [4], in [5], in experiment [6], in experiment [7] and in experiment [8] was 0% throughout.
Take `COc1ccc(Nc2nccc(N3CCC(NC(=O)Nc4cccc(C(C)=O)c4)C3)n2)cc1` (stereo not drawn) [GSK1379731]: the Kd in experiment [15] was more than 10 µM. For the same compound, the “%Inh” value in experiment [3] is 0%; in experiment [4], 0%; in experiment [5], 0%; in [6] it was 7%; in experiment [7], 0%; in experiment [8], 0%.
